Compound activity: PubChem, several laboratories
KLF5 inhibitor: KLF5 expression inhibitors, primary screen, DLD-1 cells, luminescence; inhibition, % at 5 µM; DLD-1 KLF5 promoter-luciferase reporter; actives 0.23% (n = 290,000); AID 1700, 2009;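 active = inhibition above a per-plate limit of that plate's mean compound inhibition plus 3 SD, cut at about 60% in these data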;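 also: 0% = DMSO wells and 100% = LY294002 at 200 µM; higher means less KLF5 promoter-driven luciferase light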
Wee1 stabilizer: Wee1 degradation inhibitors, primary screen, cell-based, HeLa, Wee1K328M-luciferase, luminescence; HeLa Luc-Wee1K328M stability; 100% = proteasome inhibitor MG132 effect; reporter increase, % at 5 µM; actives 1.2% (n = 220,000); AID 1321, 2008;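 active = activation above the mean of all tested compounds plus 3 SD, set per screening run, cut at about 8.8% in these data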;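 also: cells exposed to compound for 20 h before luminescence read; 0% = DMSO alone and 100% = MG132 at 30 µM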
Target sequence (P30291 whole entry K328M): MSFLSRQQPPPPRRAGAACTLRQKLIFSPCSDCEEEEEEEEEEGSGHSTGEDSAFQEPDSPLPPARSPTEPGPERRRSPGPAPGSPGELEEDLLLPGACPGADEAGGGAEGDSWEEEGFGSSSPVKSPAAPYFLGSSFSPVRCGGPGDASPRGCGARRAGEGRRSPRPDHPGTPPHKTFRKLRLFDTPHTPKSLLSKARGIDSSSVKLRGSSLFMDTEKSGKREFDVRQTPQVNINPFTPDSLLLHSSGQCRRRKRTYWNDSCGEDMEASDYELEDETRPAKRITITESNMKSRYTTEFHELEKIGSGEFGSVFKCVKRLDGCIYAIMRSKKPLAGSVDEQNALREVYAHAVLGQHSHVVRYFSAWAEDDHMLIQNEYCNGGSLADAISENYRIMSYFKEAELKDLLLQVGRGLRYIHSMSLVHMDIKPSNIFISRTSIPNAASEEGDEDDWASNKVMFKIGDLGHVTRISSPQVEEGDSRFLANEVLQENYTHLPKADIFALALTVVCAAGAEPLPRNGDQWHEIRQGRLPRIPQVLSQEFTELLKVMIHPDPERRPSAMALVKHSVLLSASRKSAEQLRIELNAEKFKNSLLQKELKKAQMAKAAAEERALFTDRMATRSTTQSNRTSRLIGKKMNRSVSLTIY
HIF act: HIF pathway transcriptional activators, primary screen, cell-based, U2OS HRE-luciferase, luminescence | AID 1910, 2009 | actives 0.32% (n = 300,000) | U2OS HRE-luciferase reporter; normalized: DMSO 0%, desferrioxamine 100% | activation, % at 7.5 µM (by protocol);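 active = mean activation of at least 10% of the iron chelator positive control signal, with at least half of replicates also reaching 10%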
aSyn 5UTR inh: MLPCN primary screen, SNCA 5' untranslated region. alpha-synuclein 5'UTR reporter, inhibitor activity. inhibition, % (tested at 7.5 µM). AID 1813, 2009. actives 0.82% (n = 300,000); in the data active = inhibition above about 60%;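 also: H4 neuroglioblastoma cells stably carrying SNCA 5'UTR luciferase fusion; 0% = DMSO wells and 100% = positive control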
Platelet DG rel: inhibitors of platelet dense granule secretion, primary screen, cell-based, MLPCN, human platelets. inhibition, %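 (compounds screened at 7.5 µM in platelet-rich plasma)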. human platelet-rich plasma, SFLLRN dense granule ATP release, luminescence. actives 0.22% (n = 300,000);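 active = mean replicate score, as percent of positive control, at or above 50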
* = called active by the depositor; i = inactive; . = not tested or not shown; + = active, no number. Shown are actives, neighbours in structure and some others; about 2.1% of the full set was active somewhere.

SMILES | KLF5 inhibitor | Wee1 stabilizer | HIF act | aSyn 5UTR inh | Platelet DG rel
COc1ccc2nc3cccc(OC)c3nc2c1 | -15 | 2 | 0 | -105 | 2
Cc1ccc(OCC(O)CNC2CCCC2)cc1C (centres undefined) | -23 | . | -1 | -11 | -2
COc1cccc(OC)c1C(=O)NC(=O)Nc1c(F)cc(F)cc1F | 9 | 1 | -1 | -2 | -2
COc1ccc(NC(=O)c2cc(S(=O)(=O)N3CCc4ccccc43)cn2C)cc1 | 3 | . | 0 | 12 | 98*
Cc1ccc(S(=O)(=O)N2CCOCC2)cc1NC(=O)Cn1nc(C)c([N+](=O)[O-])c1C | . | . | 0 | 4 | 0
CC(=O)Nc1cc2nn(-c3ccccc3)nc2cc1Cl | -154 | 3 | 3 | -123 | 7
Cc1nc(-c2ccccn2)nc(N2CCOCC2)c1Cl | -7 | 10* | 0 | 8 | 9
CSc1nc2c(c(-c3ccc(O)cc3)c1C#N)CCC2 | 12 | -1 | 0 | 39 | 63*
CN(c1cccc(Cl)c1)S(=O)(=O)c1cccc(C(=O)Nc2nc3ccccc3[nH]2)c1 | -19 | 4 | + | -26 | 5
COc1ccc2cc3c(N)nn(C(=O)Cc4c[nH]c5ccccc45)c3nc2c1 | 20 | -3 | 14* | 49 | 14
COc1ccc(/C=C2\CN(Cc3ccccc3)C/C(=C\c3ccc(OC)c(O)c3)C2=O)cc1O | 25 | . | -5 | 107* | -5
COc1ccccc1N=Nc1[nH]c2ccc(C)cc2c1O | -9 | 2 | 0 | -169 | -7
COC(=O)C1=C(N)Oc2cc(C)n(Cc3cccnc3)c(=O)c2C1c1cccc(OC)c1OC (centres undefined) | -9 | 9.2* | -1 | 1 | -2
CCOC(=O)Cc1ccc(NC(=O)c2ccc(C(C)(C)C)cc2)cc1 | 59 | 0 | -2 | 104* | -4
C/C(=N\NC(=O)c1ccc(Cl)c(Cl)c1)c1ccccn1 | 50 | . | -1 | 28 | 0
O=C(Nc1ccc(Oc2c(F)c(F)c(F)c(F)c2F)cc1)OC1CCN2Cc3ccccc3N=C12 (centres undefined) | -11 | 1 | -4 | 104* | -2
O=C(Nc1ccc(-c2ccc(N3CCCCC3)nn2)cc1)c1ccco1 | . | . | 4 | -131 | 30
COc1ccc(/C=C/C(=O)c2cc(F)ccc2OC(=O)c2ccccc2C)cc1OC | 68* | 4 | -32 | 82* | -4
CSCCC(NC(=O)c1ccco1)C(=O)Nc1ccncc1 (centres undefined) | -17 | . | 0 | -17 | 1
COC(=O)[C@@H](NC(=O)NCCC1=CCCCC1)C(C)C | 4 | 5 | 3 | 15 | 4
CC(C(=O)Nc1ccccc1-c1ccccc1)N1CCN(C(=O)c2ccccc2)CC1 (centres undefined) | -30 | 0 | 34* | 11 | -3
CCN1CCN(CCc2nc3cc([N+](=O)[O-])ccc3n2C)CC1 | -10 | 9.3* | -1 | 7 | -5
N#Cc1c(NC(=O)c2ccc([N+](=O)[O-])o2)sc2c1CCC2 | -34 | . | 3 | -107 | -2
O=C(CNc1ccc2c(c1)OCO2)N/N=C\c1cn(Cc2ccccc2)c2ccccc12 | -24 | 1 | 0 | 81* | -5
CCOC(=O)c1c(NC(=O)Nc2ccc(C)cc2)sc2c1CCN(C)C2 | -36 | 10* | 0 | -5 | 4
SMILES | KLF5 inhibitor | Wee1 stabilizer | HIF act | aSyn 5UTR inh | Platelet DG rel
CCOc1cccc(-c2c(C(=O)N/N=C(\C)c3ccncc3)nnn2-c2nonc2N)c1 | -25 | . | 0 | 25 | 9
O=C(OCc1ccc([N+](=O)[O-])cc1)c1cc([N+](=O)[O-])ccc1N1CCOCC1 | . | . | 1 | 11 | 6
COc1ccc(/C=C(/NC(=O)c2ccc([N+](=O)[O-])cc2)C(=O)NCCCN(C)C)cc1 | -8 | -1 | 0 | 16 | 1
CS(=O)(=O)N1CCN(c2ccc(NC(=O)c3ccc([N+](=O)[O-])o3)cc2)CC1 | -21 | 2 | -4 | 72* | -8
CCOc1ccc(OCc2ccc(C(=O)N/N=C(\C)c3ccccn3)cc2)cc1 | -118 | 9.6* | 1 | 64* | -1
Cc1c(O)ccc(C(=O)CN2CCN(Cc3ccc4c(c3)OCO4)CC2)c1O | 7 | 11* | 1 | 6 | 6
CC1(CCC(=O)N2CCCC(Nc3ccc(F)cc3)C2)CC1 (centres undefined) | -29 | . | 0 | 2 | -9
Cc1ccccc1C(=O)OCn1nnc2ccccc2c1=O | 19 | 0 | 0 | 5 | 92*
O=C1CC(CCC(=O)NC2CC2)c2ccccc2N1 (centres undefined) | 8 | 9.0* | 0 | 9 | 0
COc1ccccc1CN1CC(=O)N2CSC[C@H]2C1=O | -22 | . | -30 | -12 | -5
CCCCOc1ccccc1C1C(C(=O)OC)=CN(CC)C=C1C(=O)OC | -30 | 2 | 0 | 1 | 51*
CCN(CC)S(=O)(=O)c1ccc(C(=O)Nc2nnc(COC)o2)cc1 | -35 | 1 | 0 | 7 | 5
COc1ccccc1-c1nc(-c2ccccn2)no1 | -11 | 0 | -3 | 77* | 25
O=C(Cn1c(=S)[nH]c2ccccc2c1=O)NCCc1ccccc1 | -20 | 9.5* | -1 | 13 | 3
COc1ccccc1NC(=O)CC1C(=O)Nc2ccccc2N1C(=O)c1ccccc1 (centres undefined) | -21 | -2 | 2 | -2 | 0
Clc1ccccc1N1CCN(Cc2c[nH]c3ccccc23)CC1 | . | . | 0 | 64* | -6
O=C(Nc1nc(-c2ccccc2)cs1)c1ccccc1NS(=O)(=O)c1ccc(F)cc1 | 21 | 3 | 1 | 63* | -21
Cc1ccc(S(=O)(=O)N(C)C)cc1-n1c(SCC(=O)Nc2ccc(F)cc2Cl)nc2ccccc2c1=O | 18 | 8.9* | -1 | 25 | 11
CCOC(=O)C1=C(C)NC(C)=C(C(=O)OCC)C1C | 1 | 2 | 0 | 15 | -1
COC(=O)[C@@]1(Cc2ccccc2)[C@H]2c3cc(C(=O)N4CCCC4)n(Cc4ccsc4Br)c3C[C@H]2CN1C(=O)c1ccccc1 | 3 | -1 | . | . | .
Cc1ccc(C(=O)N/N=C/c2cccc(OC(=O)/C=C/c3ccco3)c2)cn1 | -23 | 0 | 1 | -100 | -3
CN(C)/C=C/C(=O)c1cnc(-c2ccccc2)s1 | -29 | 10* | 0 | -116 | 2
CC1(c2nnc(-c3ccccc3)o2)CC(c2ccccc2)=NO1 (centres undefined) | . | . | 1 | -21 | 2
CCN1CCN(C(=O)/C=C/c2ccccc2[N+](=O)[O-])CC1 | 9 | -2 | 0 | -21 | -1
Cc1ccccc1-c1nc(CS(=O)CC(=O)NC2CCCCC2)c(C)o1 (centres undefined) | -28 | . | 0 | -10 | -6
O=C(Cc1ccccc1)NCC1CCCO1 (centres undefined) | -10 | 10* | 0 | 17 | -4
C/C(=N\Nc1nc2ccccc2[nH]1)c1cc2ccccc2o1 | -6 | 1 | 2 | -138 | 21
CN(C)C=NC(=O)c1cn(-c2ccc(F)cc2)c(=O)c2ccccc12 | -22 | 0 | 58* | 7 | 2
Cc1nc(N2CCC(C)CC2)c2oc3ccccc3c2n1 | 1 | 2 | 0 | 29 | 60*
CN(CC(=O)Nc1ccccc1Cl)C(=O)COC(=O)c1cnccn1 | -39 | . | 0 | 9 | -14
